Measured values published in PubChem BioAssay (NCATS).
“And” between values parts separate entries of the source, which are not always exact repeats. Equal values may be shown once. Inconclusive results are not listed. The source made the active and inactive calls. Unless noted, calls come from the whole dose curve; as a rule, active = well fitted curve in the direction sought with a large enough effect; inconclusive = small, poorly fitted or top-dose-only effect, or another doubt; inactive = no such curve, though single readings can be large; an effect the other way counts as inactive or inconclusive.

Columns and labels:
[1] = qHTS assay for small molecule antagonists of peroxisome proliferator-activated receptor delta signaling (AID 588535; active = well fitted inhibition curve with a large enough effect in the signal ratio, with a control signal flat, not every such curve was filed as active; the % refers to the signal ratio;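 for max response: cells co-treated with a PPAR-delta agonist as stimulator during compound exposure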); conditions: HEK293T PPARd-UAS-bla, beta-lactamase FRET ratio, 18 h; 460 nm channel
Method in brief: (§1)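 Compounds tested in titration on PPAR-delta-UAS-bla HEK293T cells grown in charcoal/dextran-stripped serum (2%); beta-lactamase activity read via CCF4 emission at 460 and 530 nm.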

[2] = target: Peroxisome proliferator-activated receptor delta (Homo sapiens) (UniProt Q03181); experiment: as above
Sequence of Peroxisome proliferator-activated receptor delta (Homo sapiens) (Q03181 whole entry, looked up): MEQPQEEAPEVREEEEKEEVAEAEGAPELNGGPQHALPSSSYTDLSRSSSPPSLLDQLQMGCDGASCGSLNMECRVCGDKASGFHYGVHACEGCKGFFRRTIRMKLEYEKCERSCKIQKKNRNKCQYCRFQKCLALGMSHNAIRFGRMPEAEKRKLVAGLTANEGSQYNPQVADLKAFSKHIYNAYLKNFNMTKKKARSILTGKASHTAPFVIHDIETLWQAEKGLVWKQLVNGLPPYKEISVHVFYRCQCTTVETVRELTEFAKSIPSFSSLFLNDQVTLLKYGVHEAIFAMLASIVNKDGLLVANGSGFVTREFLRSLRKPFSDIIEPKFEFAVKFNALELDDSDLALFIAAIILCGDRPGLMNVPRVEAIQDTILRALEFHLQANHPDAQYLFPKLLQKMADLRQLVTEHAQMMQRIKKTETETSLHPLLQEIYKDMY
Method in brief: as §1

[3] = target: Vitamin D3 receptor (Homo sapiens) (UniProt P11473); experiment: qHTS assay for small molecule antagonists of vitamin D receptor signaling (AID 588541; calls by dose curve;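 note: receptor activated by calcitriol during compound treatment; % is set by controls: 0 for no effect and ±100 for the full control effect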)
Sequence of Vitamin D3 receptor (Homo sapiens) (P11473 whole entry, looked up): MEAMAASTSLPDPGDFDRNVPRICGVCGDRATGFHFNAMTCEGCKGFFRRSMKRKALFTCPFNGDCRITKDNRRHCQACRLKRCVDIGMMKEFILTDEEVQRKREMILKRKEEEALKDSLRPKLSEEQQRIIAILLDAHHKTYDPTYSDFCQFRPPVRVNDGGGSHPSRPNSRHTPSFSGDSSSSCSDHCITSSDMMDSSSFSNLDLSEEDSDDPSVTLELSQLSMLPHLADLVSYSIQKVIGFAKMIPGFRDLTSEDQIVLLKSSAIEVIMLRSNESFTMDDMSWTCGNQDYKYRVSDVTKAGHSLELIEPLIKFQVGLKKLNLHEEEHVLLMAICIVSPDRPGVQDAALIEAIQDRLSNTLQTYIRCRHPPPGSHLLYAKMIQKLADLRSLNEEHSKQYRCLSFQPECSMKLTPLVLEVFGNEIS
Method in brief: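 VDR-UAS-bla HEK293T cells (2000/well, 2% charcoal-stripped FBS) were treated with titrated compounds plus 1-alpha,25-dihydroxyvitamin D3 (50 nM or 3 nM final) for 16 h at 37 C. CCF4 beta-lactamase fluorescence was read; Hill fits gave IC50.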

[4] = target: Vitamin D3 receptor (Homo sapiens) (UniProt P11473); experiment: qHTS assay for small molecule agonists of vitamin D receptor signaling (AID 588543; calls by dose curve;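 note: 0% = DMSO basal and 100% = reference agonist control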)
Method in brief: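 VDR-UAS-bla HEK293T cells, 2000/well, 2% charcoal-stripped FBS; compound titration 16 h at 37 C; CCF4 beta-lactamase ratio read. Normalized to 50 nM 1-alpha,25-dihydroxyvitamin D3 (100%) and DMSO; Hill fit gives EC50, efficacy.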

[5] = target: Thyroid hormone receptor beta (Homo sapiens) (UniProt P10828); experiment: qHTS assay for small molecule agonists of thyroid hormone receptor beta signaling (AID 588545; calls by dose curve;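 note: 0% = DMSO only and 100% = 10 nM T3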)
Sequence of Thyroid hormone receptor beta (Homo sapiens) (P10828 whole entry, looked up): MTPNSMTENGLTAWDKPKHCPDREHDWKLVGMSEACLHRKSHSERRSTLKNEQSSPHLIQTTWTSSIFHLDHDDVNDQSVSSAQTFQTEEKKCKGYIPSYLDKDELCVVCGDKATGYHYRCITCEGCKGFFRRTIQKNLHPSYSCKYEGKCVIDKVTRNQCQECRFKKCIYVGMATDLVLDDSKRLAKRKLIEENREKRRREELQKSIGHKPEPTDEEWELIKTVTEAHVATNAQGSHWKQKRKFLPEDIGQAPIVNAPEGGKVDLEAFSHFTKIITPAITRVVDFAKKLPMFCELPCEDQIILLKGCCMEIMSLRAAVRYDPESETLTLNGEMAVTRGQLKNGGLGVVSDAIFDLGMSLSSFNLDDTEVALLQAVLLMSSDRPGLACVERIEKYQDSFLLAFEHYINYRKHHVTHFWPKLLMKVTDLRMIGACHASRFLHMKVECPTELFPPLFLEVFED
Method in brief: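 TR-UAS-bla GripTite HEK 293 cells (2500/well, medium with 2% charcoal/dextran FBS) were treated in agonist mode for 18 h at 37 C, titrated. Beta-lactamase was read by CCF4 ratio after 2 h; normalized to 10 nM T3 (100%) and DMSO, Hill-fitted for EC50 and efficacy.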

[6] = qHTS assay for small molecule activators of the p53 signaling pathway (AID 651743; active = well fitted activation curve with a large enough effect in the signal ratio, not every such curve was filed as active; the % refers to the signal ratio; note: % of control where 0% means no effect); conditions: HCT-116 p53RE-bla, beta-lactamase FRET ratio, 16 h; activation: stronger effect = higher value
Method in brief: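 Here HCT-116 cells with an integrated p53-responsive beta-lactamase gene were incubated with compounds (16 hours, 37 C) after a 5-hour plating period; beta-lactamase activity was detected as fluorescence intensity via B/G FRET substrate.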

[7] = target: Peroxisome proliferator-activated receptor alpha (Homo sapiens) (UniProt Q07869); experiment: qHTS assay for small molecule agonists of the peroxisome proliferator-activated receptor alpha (PPARalpha) signaling pathway (AID 651778); conditions: PathHunter PPARalpha complementation, chemiluminescence, 6 h; max response: stronger effect = higher value; note: % of control where 0% means no effect
Sequence of Peroxisome proliferator-activated receptor alpha (Homo sapiens) (Q07869 whole entry, looked up): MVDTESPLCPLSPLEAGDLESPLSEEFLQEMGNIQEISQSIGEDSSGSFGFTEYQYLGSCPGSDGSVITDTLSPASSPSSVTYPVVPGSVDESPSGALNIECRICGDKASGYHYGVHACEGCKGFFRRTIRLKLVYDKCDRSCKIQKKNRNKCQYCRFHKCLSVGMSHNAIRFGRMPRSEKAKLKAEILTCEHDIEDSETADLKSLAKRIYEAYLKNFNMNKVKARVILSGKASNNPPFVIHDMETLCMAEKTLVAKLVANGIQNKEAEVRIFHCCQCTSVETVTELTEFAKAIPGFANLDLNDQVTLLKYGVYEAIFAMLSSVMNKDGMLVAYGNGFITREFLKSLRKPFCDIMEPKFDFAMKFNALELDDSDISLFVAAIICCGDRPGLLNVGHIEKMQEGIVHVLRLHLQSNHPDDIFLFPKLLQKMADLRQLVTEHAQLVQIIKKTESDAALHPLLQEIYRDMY
Method in brief: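 Cells plated at 2,000/well and held overnight at 37 C, 5% CO2, then compound added by pin tool for 6 hr; after PathHunter detection reagent and 60 min at room temperature, chemiluminescence from enzyme complementation was read.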

[8] = qHTS assay for cell viability of the p53RE-bla HCT-116 cell line (AID 743292); note: % is set by controls: 0 for no effect and ±100 for the full control effect; nearly all actives have a fitted effect of over 55% in size
Method in brief: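 After plating at 4,000 cells per well and a 5 h rest at 37 C, HCT-116 cells carrying p53RE-bla received test chemicals in DMSO. Sixteen hours later at 37 C, CellTiter-Glo was added and luminescence recorded following 30 min at room temperature.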

[9] = target: Nuclear receptor subfamily 1 group I member 2 (Rattus norvegicus) (UniProt Q9R1A7); experiment: qHTS assay for small molecule activators of the rat pregnane X receptor (rPXR) signaling pathway (AID 651751; call rule not given here; note: 0% is about no effect); conditions: rPXR reporter cells, luciferase (One-Glo), 24 h
Sequence of Nuclear receptor subfamily 1 group I member 2 (Rattus norvegicus) (Q9R1A7 whole entry, looked up): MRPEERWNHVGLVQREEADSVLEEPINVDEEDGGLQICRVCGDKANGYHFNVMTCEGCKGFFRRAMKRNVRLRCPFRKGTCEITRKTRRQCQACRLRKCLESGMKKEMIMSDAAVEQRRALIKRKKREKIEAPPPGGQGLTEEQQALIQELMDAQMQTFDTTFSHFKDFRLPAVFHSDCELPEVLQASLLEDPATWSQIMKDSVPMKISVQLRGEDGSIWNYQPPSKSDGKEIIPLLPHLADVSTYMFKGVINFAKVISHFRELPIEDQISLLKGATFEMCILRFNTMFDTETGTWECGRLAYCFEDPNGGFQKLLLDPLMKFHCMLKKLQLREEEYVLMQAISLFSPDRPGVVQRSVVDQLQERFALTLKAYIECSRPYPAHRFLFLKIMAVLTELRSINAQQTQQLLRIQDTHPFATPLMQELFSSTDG

[10] = qHTS assay for small molecule activators of the human pregnane X receptor (PXR) signaling pathway (AID 720659; call rule not given here; note: 0% is about no effect)
[11] = NCATS anti-infectives library activity on the primary C. elegans qHTS viability assay (AID 1745855; calls by dose curve; note: potency is the fitted concentration of half-maximal effect)
Method in brief: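 Titration-based screen in worms: eggs hatched overnight in M9, L1 larvae fed TOP10 capsules in S medium with compound, incubated 21 °C for 7 days; fluorescent objects gated by size and intensity at days 0, 3 and 7.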

[12] = qHTS drug screen for cell cycle checkpoint inhibitors in PARPi-resistant BRCA-mutant ovarian cancer cell lines. (AID 1963452; calls by dose curve); conditions: PEO1/OlaR viability, CellTiter-Glo luminescence, 96 h, stronger effect = lower value
Method in brief: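 PEO1, PEO4 and PEO1/OlaR ovarian cancer cells, 600 per well, exposed 96 h at 37C to a dilution series. Viability read by CellTiter-Glo luminescence, normalized to DMSO and empty wells; activity summarized as Z-AUC.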

[13] = Viability counterscreen for antagonist of constitutive androstane receptor (CAR) against the NCATS DSHEA and TCM libraries (AID 1794837);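 note: compound exposure lasted 24 h before viability reading; 0% is about no effect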
Method in brief: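 HepG2-CYP2B6-hCAR cells, 2,500/well, were exposed 24 hr at 37C to substances together with 48 uM CITCO (final). Viability was read as CellTiter-Fluor fluorescence (Ex/Em 405/540 nm) after 1 hr.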

[14] = target: Cytochrome P450 2D6 (Homo sapiens) (UniProt P10635); experiment: qHTS for inhibitors of CYP2D6 against the NCATS DSHEA and TCM libraries (AID 1919972); note: % is set by controls: 0 for no effect and ±100 for the full control effect
Sequence of Cytochrome P450 2D6 (Homo sapiens) (P10635 whole entry, looked up): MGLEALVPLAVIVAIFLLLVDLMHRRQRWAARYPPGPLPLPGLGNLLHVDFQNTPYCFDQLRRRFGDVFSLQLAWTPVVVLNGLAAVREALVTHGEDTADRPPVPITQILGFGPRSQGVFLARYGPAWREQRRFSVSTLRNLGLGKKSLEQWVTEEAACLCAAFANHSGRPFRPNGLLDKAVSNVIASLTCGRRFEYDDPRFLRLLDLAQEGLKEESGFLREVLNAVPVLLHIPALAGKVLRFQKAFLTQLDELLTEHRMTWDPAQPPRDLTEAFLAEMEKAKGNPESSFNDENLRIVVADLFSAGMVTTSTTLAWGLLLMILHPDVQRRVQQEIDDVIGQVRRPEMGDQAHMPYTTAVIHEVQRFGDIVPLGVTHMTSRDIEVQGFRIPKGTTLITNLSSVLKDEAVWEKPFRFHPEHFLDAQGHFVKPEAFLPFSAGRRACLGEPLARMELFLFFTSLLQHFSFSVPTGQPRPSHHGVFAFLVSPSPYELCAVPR
Method in brief: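 qHTS, concentration–response format with most substances from 19.5 nM. CYP2D6 + pro-luciferin substrate, 15 min with compound, then 1x NADPH regen, 30–45 min RT dark. Glo detection 30 min, luminescence. Quinidine control.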

[15] = qHTS Counterscreen for compound interference against the NCATS DSHEA and TCM libraries (AID 1919978); conditions: firefly luciferase detection reagent interference, luminescence;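 note: compounds preincubated with 1 µM D-luciferin or buffer before detection reagent; % of control where 0% means no effect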
Method in brief: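 Firefly luciferase detection reagent was added after compounds (19.5 nM–39.8 uM final) had been incubated 15 min at room temperature with 1 uM D-luciferin or with 100 mM phosphate buffer alone. Luminescence was read after 30 min at room temperature.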

[16] = Dual reporter qHTS for agonist of Pregnane X Receptor (hPXR) against the NCATS DSHEA and TCM libraries: Fluorescence readout (AID 1920058); note: 0% is about no effect
Method in brief: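 Fluorescence read-out for cell viability: CellTiter-Fluor, 1 h at 37 °C, Ex/Em 405/540 nm. This followed ~24 h treatment of hPXR-Luc HepG2 cells with substances in agonist mode.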

[17] = target: Nuclear receptor subfamily 1 group I member 2 (Homo sapiens) (UniProt O75469); experiment: Dual reporter qHTS for antagonist of Pregnane X Receptor (hPXR) against the NCATS DSHEA and TCM libraries: Luminescence Readout (AID 1920060); note: 0% is about no effect
Sequence of Nuclear receptor subfamily 1 group I member 2 (Homo sapiens) (O75469 whole entry, looked up): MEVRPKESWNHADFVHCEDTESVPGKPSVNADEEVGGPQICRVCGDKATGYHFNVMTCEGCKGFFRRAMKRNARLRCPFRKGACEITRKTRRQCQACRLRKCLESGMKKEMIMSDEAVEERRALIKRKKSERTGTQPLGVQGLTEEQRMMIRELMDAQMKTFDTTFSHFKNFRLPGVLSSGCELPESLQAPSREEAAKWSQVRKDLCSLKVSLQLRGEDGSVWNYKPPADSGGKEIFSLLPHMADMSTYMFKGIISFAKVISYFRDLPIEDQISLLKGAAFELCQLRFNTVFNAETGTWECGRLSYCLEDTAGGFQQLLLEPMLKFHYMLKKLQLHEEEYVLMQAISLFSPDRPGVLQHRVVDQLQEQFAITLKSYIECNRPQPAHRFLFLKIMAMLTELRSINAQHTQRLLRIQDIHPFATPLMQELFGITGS
Method in brief: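 Rifampicin-stimulated (2 uM final) hPXR-luciferase HepG2 cells were treated for 24 h with DSNP/TCM substances. Viability came from CellTiter-Fluor fluorescence, reporter activity from ONE-Glo luminescence.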

[18] = qHTS profiling for inhibitors of Plasmodium falciparum proliferation (AID 504749);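 note: 0% = DMSO vehicle and full inhibition = artemisinin control; nearly all actives have a fitted effect of over 60% in size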; conditions: P. falciparum in erythrocytes, SYBR Green DNA, 72 h, at 28.7 µM (top of the series)
Method in brief: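 Fluorescence of SYBR Green-bound parasite DNA, read at 485/535 nm, served as the growth measure. Infected erythrocytes were cultured with compound 72 h; artemisinin (0.29 uM) and DMSO wells defined the normalization range.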

[19] = target: Cytochrome P450 2C19 (Homo sapiens) (UniProt P33261); experiment: qHTS Assay for Inhibitors and Substrates of Cytochrome P450 2C19 (AID 899); note: potency is the fitted concentration of half-maximal effect; nearly all actives have a fitted effect of over 60% in size
Sequence of Cytochrome P450 2C19 (Homo sapiens) (P33261 whole entry, looked up): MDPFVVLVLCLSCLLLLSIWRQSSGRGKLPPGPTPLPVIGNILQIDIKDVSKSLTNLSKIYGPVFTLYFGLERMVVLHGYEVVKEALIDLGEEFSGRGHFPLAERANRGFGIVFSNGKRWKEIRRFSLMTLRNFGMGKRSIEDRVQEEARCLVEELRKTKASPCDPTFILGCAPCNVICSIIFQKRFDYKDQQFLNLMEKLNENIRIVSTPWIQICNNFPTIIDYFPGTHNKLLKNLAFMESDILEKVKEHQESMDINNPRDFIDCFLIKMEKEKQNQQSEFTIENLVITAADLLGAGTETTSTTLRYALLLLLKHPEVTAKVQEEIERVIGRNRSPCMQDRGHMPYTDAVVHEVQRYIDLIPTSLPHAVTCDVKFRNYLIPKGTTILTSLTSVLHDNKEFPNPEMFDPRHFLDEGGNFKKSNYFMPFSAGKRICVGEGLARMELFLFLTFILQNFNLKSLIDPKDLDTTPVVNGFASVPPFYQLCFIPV
Method in brief: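 Human CYP2C19 (5nM) with Luciferin-H EGE at 10uM (its KM) in 50mM KPO4 was preincubated with compound for 10 min at 37C. NADPH regeneration started a 60 min 37C reaction. Luciferin was read by luminescence, normalized to 57uM ketoconazole.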

[20] = qHTS Assay for Identification of Small Molecule Agonists for Hypoxia Response Element Signaling Pathway (AID 914; active = well fitted activation curve with a large enough effect in the signal ratio, with a control signal flat, not every such curve was filed as active; the % refers to the signal ratio; note: potency is the fitted concentration of half-maximal effect; for activation: % of control where 0% means no effect); conditions: ME-180 (cervical carcinoma) HRE-bla reporter, beta-lactamase ratio, CoCl2, 17 h; activation: stronger effect = higher value
Method in brief: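 qHTS titration; ME-180 HRE-bla cells; EC50 CoCl2 co-treatment, 17 h at 37 degrees Celsius; CCF4 dye, ex 405nm, em 460nm and 530nm; %Activity from ratio; AC50.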

[21] = measured here: PEO1 parental Z-AUC

O=C(/C=C/c1ccc(O)c(O)c1)O[C@@H](C(=O)O)[C@@H](OC(=O)/C=C/c1ccc(O)c(O)c1)C(=O)O
max response [1]: 24.1%
Potency [2]: inactive
outcome [3]: inactive
outcome [4]: inactive
outcome [5]: inactive
activation [6]: 0.853% (inactive)
max response [7]: -4.13% (inactive)
Potency [8]: inactive
max response [9]: -5.44% (inactive)
outcome [10]: inactive

O=C(Nc1ccccc1)c1ccccc1O
max response [1]: -6.49%
Potency [2]: inactive
outcome [5]: inactive
activation [6]: 20.6% (inactive)
max response [7]: -0.0723% (inactive)
Potency [8]: inactive
max response [9]: -1.47% (inactive)

CC(C)c1nc(CN(C)C(=O)N[C@@H](CCN2CCOCC2)C(=O)N[C@H](CC[C@H](Cc2ccccc2)NC(=O)OCc2cncs2)Cc2ccccc2)cs1
Potency [11]: 23 µM (active)

CC[C@@]1([C@@H]2O[C@@H]([C@H]3O[C@@](O)(CO)[C@H](C)C[C@@H]3C)C[C@@H]2C)CC[C@H]([C@]2(C)CCC3(C[C@H](O)[C@@H](C)[C@@H]([C@@H](C)[C@@H](OC)[C@H](C)C(=O)O)O3)O2)O1 (stereo partly drawn)
Z-AUC [12]: -0.884 (inactive)
Z-AUC [12, 21]: -0.753
Z-AUC ([12]; measured here: PEO4 Z-AUC): -1.58

O=C(/C=C/c1ccc(O)c(O)c1)O[C@H]1[C@H](O)C[C@](O)(C(=O)O)C[C@H]1OC(=O)/C=C/c1ccc(O)c(O)c1
outcome [13]: inactive
Potency [14]: inactive
max response [15]: -1.54% (inactive)
outcome [16]: inactive
outcome [17]: inactive

CCC(C)n1ncn(-c2ccc(N3CCN(c4ccc(OCC5COC(Cn6cncn6)(c6ccc(Cl)cc6Cl)O5)cc4)CC3)cc2)c1=O (stereo not drawn)
Z-AUC [12]: -0.487 (inactive)
Z-AUC [12, 21]: 0.019
Z-AUC ([12]; measured here: PEO4 Z-AUC): -0.0223
activity, negative = inhibition ([18]; parasite line A): 0.495% (inactive)
activity, negative = inhibition ([18]; parasite line B): -11% (inactive)

CC12CCC(CC1=O)C2(C)C (stereo not drawn)
max response [1]: -33.5% and 11.1%
Potency [2]: inactive
outcome [3]: inactive
outcome [4]: inactive
outcome [5]: inactive
activation [6]: -2.06% (inactive) and 2.14% (inactive)
max response [7]: -4.19% (inactive) and 0.373% (inactive)
Potency [8]: inactive
max response [9]: 4.6% (inactive) and -1.11% (inactive)
outcome [10]: inactive

O=c1c(O[C@@H]2O[C@H](CO)[C@H](O)[C@H](O)[C@H]2O)c(-c2ccc(O)c(O)c2)oc2cc(O)cc(O)c12
outcome [13]: inactive
Potency [14]: inactive
max response [15]: 1.88% (inactive)
outcome [16]: inactive
outcome [17]: inactive

CCCCN(Cc1ccc(C(=O)NO)cc1)C(=O)Nc1ccccc1
Potency [11]: inactive

Cc1nc2cnc(N3CCN(C)CC3)nc2n(CCc2ccccc2)c1=O
Potency [19]: 5.01 µM (active)

N#CCCn1c(=O)c(-c2ccc(Cl)cc2)nc2cnc(N3CCOCC3)nc21
activation [20]: 22.6% (inactive)

COc1cccc(-c2ccc3ncnc(Nc4ccccc4)c3c2)c1
Potency [19]: 0.501 µM (active)

N#Cc1cccc(-c2nc(NCCN3CCOCC3)c3ccccc3n2)c1
activation [20]: -16.9% (inactive)

COc1ccccc1-c1nccc(N2CCN(C)CC2)n1
activation [20]: 26.2% (inactive)

CN(C)c1ccc(-c2cncnc2NCCN2CCOCC2)cc1
Potency [19]: 6.31 µM (active)
Potency [20]: 1.26 µM (active)

COCCn1c(=O)c(-c2cccs2)nc2cnc(Oc3ccccc3)nc21
Potency [20]: 3.16 µM (active)

COc1ccc(CNc2ncncc2-c2ccccc2OC)c(OC)c1
Potency [19]: 2 µM (active)

COc1cccc(-c2ccc3ncnc(N4CCNCC4)c3c2)c1
Potency [19]: 3.16 µM (active)

COc1cccc(-c2ccc3ncnc(NCc4cnc(C)cn4)c3c2)c1
activation [20]: -8.99% (inactive)

CCNc1ncc2ncc(=O)n(Cc3cccc(OC)c3)c2n1
Potency [19]: 2 µM (active)

COc1ccc(-c2nc3cnc(N4CCOCC4)nc3n(-c3ccc(OC)cc3)c2=O)cc1
Potency [20]: 3.16 µM (active)

COc1cccc(Nc2ncc3ncc(=O)n(Cc4ccc(F)cc4)c3n2)c1
activation [20]: -20.2% (inactive)

CN(C)c1ncc2nc(-c3ccccc3)c(=O)n(C)c2n1
Potency [20]: 2.51 µM (active)

COCCn1c(=O)c(-c2cc(F)cc(F)c2)nc2cnc(N3CCN(C)CC3)nc21
Potency [20]: 3.16 µM (active)
